# Measurements reported in article PMC8222333, “AsCas12a ultra nuclease facilitates the rapid generation of therapeutic cell medicines”.
# B1: GGTC (dsDNA)
# DNA 1: GCTATCTAGTGCTCAGTACGCACTGGGTCAGGAAACTTCTGGCAGGACCAGGTCATGAGATCGGAAGAGCACACGTCTGAACTCCAGTCA
# DNA 2: TGACTGGAGTTCAGACGTGTGCTCTTCCGATCTCATGACCTGGTCCTGCCAGAAGTTTCCTGACCCAGTGCGTACTGAGCACTAGATAGC
# RNA: AAUUUCUACUCUUGUAGAUAGGAAACUUCUGGCAGGACC
# B2: GTGT (dsDNA)
# DNA 1: GCTATCTAGTGCTCAGTACGCACTGGTGTAGGAAACTTCTGGCAGGACCAGGTCATGAGATCGGAAGAGCACACGTCTGAACTCCAGTCA
# DNA 2: TGACTGGAGTTCAGACGTGTGCTCTTCCGATCTCATGACCTGGTCCTGCCAGAAGTTTCCTACACCAGTGCGTACTGAGCACTAGATAGC
# RNA: AAUUUCUACUCUUGUAGAUAGGAAACUUCUGGCAGGACC
# B3: GCTG (dsDNA)
# DNA 1: GCTATCTAGTGCTCAGTACGCACTGGCTGAGGAAACTTCTGGCAGGACCAGGTCATGAGATCGGAAGAGCACACGTCTGAACTCCAGTCA
# DNA 2: TGACTGGAGTTCAGACGTGTGCTCTTCCGATCTCATGACCTGGTCCTGCCAGAAGTTTCCTCAGCCAGTGCGTACTGAGCACTAGATAGC
# RNA: AAUUUCUACUCUUGUAGAUAGGAAACUUCUGGCAGGACC
# B4: GATG (dsDNA)
# DNA 1: GCTATCTAGTGCTCAGTACGCACTGGATGAGGAAACTTCTGGCAGGACCAGGTCATGAGATCGGAAGAGCACACGTCTGAACTCCAGTCA
# DNA 2: TGACTGGAGTTCAGACGTGTGCTCTTCCGATCTCATGACCTGGTCCTGCCAGAAGTTTCCTCATCCAGTGCGTACTGAGCACTAGATAGC
# RNA: AAUUUCUACUCUUGUAGAUAGGAAACUUCUGGCAGGACC
# B5: GGGA (dsDNA)
# DNA 1: GCTATCTAGTGCTCAGTACGCACTGGGGAAGGAAACTTCTGGCAGGACCAGGTCATGAGATCGGAAGAGCACACGTCTGAACTCCAGTCA
# DNA 2: TGACTGGAGTTCAGACGTGTGCTCTTCCGATCTCATGACCTGGTCCTGCCAGAAGTTTCCTTCCCCAGTGCGTACTGAGCACTAGATAGC
# RNA: AAUUUCUACUCUUGUAGAUAGGAAACUUCUGGCAGGACC
# B6: GTCT (dsDNA)
# DNA 1: GCTATCTAGTGCTCAGTACGCACTGGTCTAGGAAACTTCTGGCAGGACCAGGTCATGAGATCGGAAGAGCACACGTCTGAACTCCAGTCA
# DNA 2: TGACTGGAGTTCAGACGTGTGCTCTTCCGATCTCATGACCTGGTCCTGCCAGAAGTTTCCTAGACCAGTGCGTACTGAGCACTAGATAGC
# RNA: AAUUUCUACUCUUGUAGAUAGGAAACUUCUGGCAGGACC
# B7: GATT (dsDNA)
# DNA 1: GCTATCTAGTGCTCAGTACGCACTGGATTAGGAAACTTCTGGCAGGACCAGGTCATGAGATCGGAAGAGCACACGTCTGAACTCCAGTCA
# DNA 2: TGACTGGAGTTCAGACGTGTGCTCTTCCGATCTCATGACCTGGTCCTGCCAGAAGTTTCCTAATCCAGTGCGTACTGAGCACTAGATAGC
# RNA: AAUUUCUACUCUUGUAGAUAGGAAACUUCUGGCAGGACC
# B8: GCTC (dsDNA)
# DNA 1: GCTATCTAGTGCTCAGTACGCACTGGCTCAGGAAACTTCTGGCAGGACCAGGTCATGAGATCGGAAGAGCACACGTCTGAACTCCAGTCA
# DNA 2: TGACTGGAGTTCAGACGTGTGCTCTTCCGATCTCATGACCTGGTCCTGCCAGAAGTTTCCTGAGCCAGTGCGTACTGAGCACTAGATAGC
# RNA: AAUUUCUACUCUUGUAGAUAGGAAACUUCUGGCAGGACC
# Tests used:
# Test in all cases: Spec-seq (native PAGE EMSA with sequencing of bound and unbound); 25 mM Tris-HCl pH 7.4, 150 mM KCl, 5 mM MgCl2, 10% glycerol, 1 mM DTT, 40 ng/uL salmon sperm DNA; 400 nM Cas12a, 480 nM crRNA, 50 nM library, 37 C 1 h; native PAGE at room temperature; high values mean tight binding
# Settings in all cases: protein: recombinant
# [1] = molecular target: dAsCas12a Ultra (Acidaminococcus sp., UniProt U2UMQ6 1-1307, M537R;F870L;D908A;E993A;D1235A)
# [2] = molecular target: dAsCas12a E174R (Acidaminococcus sp., UniProt U2UMQ6 1-1307, E174R;D908A;E993A;D1235A);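 note: relative affinity from the bound to unbound sequence frequency ratio in Spec-seq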
# [3] = molecular target: dAsCas12a S542R (Acidaminococcus sp., UniProt U2UMQ6 1-1307, S542R;D908A;E993A;D1235A);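 note: relative affinity from the bound to unbound sequence frequency ratio in Spec-seq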
# [4] = molecular target: d-enCas12a (Acidaminococcus sp., UniProt U2UMQ6 1-1307, E174R;S542R;K548R;D908A;E993A;D1235A)
# [5] = molecular target: d-enCas12a-Ultra (Acidaminococcus sp., UniProt U2UMQ6 1-1307, E174R;S542R;K548R;M537R;F870L;D908A;E993A;D1235A);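 note: relative affinity from the bound to unbound sequence frequency ratio in Spec-seq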
Binder,binding signal [1],binding signal [2],binding signal [3],binding signal [4],binding signal [5]
B1,-8.4 lnKA,-8.96 lnKA,-8.74 lnKA,-3.44 lnKA,-0.971 lnKA
B2,-8.66 lnKA,-8.98 lnKA,-8.04 lnKA,-5.78 lnKA,-3.14 lnKA
B3,-7.49 lnKA,-7.49 lnKA,-7.86 lnKA,-5.74 lnKA,-2.73 lnKA
B4,-8.85 lnKA,-8.75 lnKA,-8.25 lnKA,-4.89 lnKA,-2.56 lnKA
B5,-8.93 lnKA,,-8.02 lnKA,-5.68 lnKA,-3.47 lnKA
B6,-8.79 lnKA,-8.88 lnKA,-7.55 lnKA,-4.02 lnKA,-0.927 lnKA
B7,-8.92 lnKA,-8.74 lnKA,-8.17 lnKA,-5.56 lnKA,-3.21 lnKA
B8,-6.65 lnKA,-6.48 lnKA,-7.23 lnKA,-4.98 lnKA,-1.57 lnKA
